# Source: PubChem BioAssay (National Center for Advancing Translational Sciences (NCATS))
# A selection: hits, their analogues and other compounds. The true share with any hit is near 0.24%.
# TSHR antag: Antagonists of the Thyroid Stimulating Hormone Receptor: HTS campaign. AID 504810, 2011. activity change, negative = inhibition, % at 11.5 µM. 0.2% of 330,000 active. Thyrotropin receptor (Homo sapiens), P16473. TSHR-expressing cells, TSH-stimulated cAMP HTRF, 2 h; active compounds read low;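 active = activity change below a set negative limit, meaning inhibition stronger than a set level, cut at about -70% in these data; inconclusive = activity change between two set negative limits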; note: % is set by controls: 0 for no effect and ±100 for the full control effect
# Target sequence (P16473 whole entry, looked up): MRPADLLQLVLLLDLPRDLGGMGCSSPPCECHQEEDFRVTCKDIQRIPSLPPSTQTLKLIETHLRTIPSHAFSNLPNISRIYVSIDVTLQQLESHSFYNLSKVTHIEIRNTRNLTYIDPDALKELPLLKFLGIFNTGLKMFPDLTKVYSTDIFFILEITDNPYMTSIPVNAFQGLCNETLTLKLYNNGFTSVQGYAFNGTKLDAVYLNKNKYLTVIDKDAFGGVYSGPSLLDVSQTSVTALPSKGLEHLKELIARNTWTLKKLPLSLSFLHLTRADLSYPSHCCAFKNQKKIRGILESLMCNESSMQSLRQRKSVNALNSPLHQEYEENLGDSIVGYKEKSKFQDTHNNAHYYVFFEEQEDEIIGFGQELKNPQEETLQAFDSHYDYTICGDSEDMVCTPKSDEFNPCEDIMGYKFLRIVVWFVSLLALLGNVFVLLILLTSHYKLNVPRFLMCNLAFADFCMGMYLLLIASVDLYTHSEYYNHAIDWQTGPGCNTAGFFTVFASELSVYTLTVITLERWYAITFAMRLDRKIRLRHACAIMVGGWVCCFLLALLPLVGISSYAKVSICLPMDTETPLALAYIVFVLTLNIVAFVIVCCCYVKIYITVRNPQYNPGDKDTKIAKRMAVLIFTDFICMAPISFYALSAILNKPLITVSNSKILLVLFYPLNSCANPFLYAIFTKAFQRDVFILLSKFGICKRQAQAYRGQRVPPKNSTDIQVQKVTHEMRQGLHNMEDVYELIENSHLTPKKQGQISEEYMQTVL
#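 Read-out is FRET at 665 nm (cryptate excitation 337 nm) from a cryptate-tagged anti-cAMP antibody, competed by cell cAMP against cAMP-d2. Compounds are tested on freshly harvested TSHR cells challenged with 4nM TSH (EC80) for 2 hours at 37 deg C.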
# Eya2 inh: qHTS Assay for Inhibitors of the Phosphatase Activity of Eya2; Protein phosphatase EYA2 (Homo sapiens), O00167; recombinant Eya2, OMFP fluorescence dephosphorylation (OMFP is methylfluorescein phosphate); Potency, µM (doses to about 76.9 µM), for inactives: at the highest dose activity, negative = inhibition, usual class: inhibitors; 0.006% of 330,000 active; AID 488837, 2010; note: potency is the fitted concentration of half-maximal effect; % is set by controls: 0 for no effect and ±100 for the full control effect
#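 Eya2 protein (added as 0.2 uM solution) was preincubated with compound for 10 min at ambient temperature in 50 mM HEPES pH 7.5, 50 mM NaCl, 5 uM MgCl2, 0.05% BSA, 1 mM DTT. OMFP (added at 50 uM) then reacted 10 min; fluorescence read at 485/525 nm.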
# Integrin act MD: qHTS for Activators of Integrin-Mediated Alleviation for Muscular Dystrophy. Potency, µM (doses to about 38.3 µM), for inactives: at the top dose activation, most hits filed as activators. 0.064% of 350,000 active. alpha7betagal myoblasts, beta-gal FDG fluorescence, 48 h;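 note: potency is the fitted concentration of half-maximal effect; 100% = response of the positive control SU9516; nearly all actives have a fitted effect of over 60% in size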
#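 alpha7betagal+/- myoblasts (passage 13, 250/well) treated 48 h at 37C with compounds at 1:260 dilution of DMSO stock. Lysed, then beta-galactosidase activity read as FDG fluorescence (ex 480/em 540) after 30 min, with pre-read for autofluorescence.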
# TCR activator: Activators of T cell receptors: qHTS campaign | Potency, µM (top dose mostly 9.22 µM), without a hit: top-dose activation of IL-2 secretion, hits mostly activators | 330,000 tested, under 10 active | primary human leukocytes, anti-CD3, IL-2 HTRF, 48 h; note: % of control where 0% means no effect
#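 48 hr co-incubation of compounds, a-CD3 beads and primary human leukocytes; IL-2 quantified homogeneously by HTRF with anti-IL-2 K and d2 conjugates.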
# Starred values were filed as active, the others as inactive; u = inconclusive; x = not tested or not shown; [ ] = another dose, or the depositor's remark. Unless noted, calls come from the whole dose curve; as a rule, active = well fitted curve in the direction sought with a large enough effect; inconclusive = small, poorly fitted or top-dose-only effect, or another doubt; inactive = no such curve, though single readings can be large; an effect the other way counts as inactive or inconclusive.
SMILES,TSHR antag,Eya2 inh,Integrin act MD,TCR activator
Cc1cc(C)nc(NC(=O)c2ccc(Cl)cc2Cl)n1,1.4,6.0%,10µM*,0.8%
NC(=O)Nc1ccc(C(=O)OCC(=O)Nc2ccc(Cl)cn2)cc1,-4.9,-15.9%,23.6%,-2.9%
COc1cc(C(=O)NCC(c2cccs2)N2CCOCC2)ccc1OCc1ccc(Cl)cc1 (stereo not drawn),x,x,1.9%,x
Cc1ccc(NC(=O)CSc2nc3ncc(Br)cc3[nH]2)cc1C,-87.8*,4.6%,-33.8%,-2.6%
O=C(NCCNC(=O)c1ccco1)c1ccc(F)cc1,-1.6,10.8%,-1.6%,5.6%
COc1cc(OC)c(OC)cc1/C=C1\CCC/C(=C\c2cc(OC)c(OC)cc2OC)C1=O,-6.6,-6.3%,-50.3%,1.7%
Cc1ccc(C(=O)CCS(=O)(=O)c2ccc(Br)cc2)cc1,-10.5,5.7%,-8.4%,-0.4%
Cc1cc2nc3ccc(=[N+](C)C)cc-3sc2cc1N,-107.6*,10.4%,-66.6%,24.9%
CCCCN(CCCC)CCNC(=O)c1cn(C)c2ccc(S(=O)(=O)N(C)C3CCCCC3)cc2c1=O,9.1,-5.7%,10µM*,2.6%
N/C(=N\OC(=O)COc1ccc(Br)cc1Cl)c1ccncc1,5.5,2.7%,7.5%,-0.7%[46.1 µM]
c1ccc(CN2CCCC3(CCCN(Cc4nc(CC5CC5)no4)C3)C2)cc1 (stereo not drawn),-8.0,4.4%,8.91µM*,1.4%
Cc1cc2[nH]c(=O)c(=O)[nH]c2cc1S(=O)(=O)Nc1cccc(F)c1,6.1,-6.6%,-8.5%,-8.5%
COc1ccc(N2CCN(CCC3Oc4cc([N+](=O)[O-])ccc4NC3=O)CC2)cc1 (stereo not drawn),2.1,-0.4%,8.91µM*,-1.2%
Fc1ccc(-c2ccnn2-c2ccccc2)cc1,-2.5,-13.4%,4.47µM*,5.5%
CCSc1nsc(NC(=O)Nc2cccc(F)c2)n1,u,6.5%,-69.5%,-0.8%
COc1ccc(-c2csc(NC(=O)CSc3nc(SC)ns3)n2)cc1,-74.0*,-3.8%,18.8%,2.7%[46.1 µM]
O=Cc1cnc(N2CCCCC2)s1,0.0,-1.2%,11.2µM*,-0.3%
CC[C@@H](C(=O)[C@@H](C)[C@@H](O)[C@H](C)CCc1ccc(C)c(O)c1C(=O)O)[C@H]1O[C@](CC)([C@H]2CC[C@](O)(CC)[C@H](C)O2)C[C@@H]1C,-84.2*,3.6%,x,4.2%
CC(NC(=O)Nc1nnc(C(F)(F)F)s1)(C(F)(F)F)C(F)(F)F,-94.1*,-8.2%,-63.1%,2.2%
COc1ccc(NC(=O)c2cc(C)cc(C)c2)cc1S(=O)(=O)N1CCCCC1,8.5,12.5%,5.6%,-6.7%
CSC1=NSC2=NC(=O)/C(=C\c3coc4ccccc4c3=O)C(=N)N12,-91.0*,u,u,-1.9%[46.1 µM]
Cc1cccc(-c2noc(CN(C)C(=O)c3ccco3)n2)c1,-99.9*,-2.3%,1.0%,3.4%
CN1CCN(c2nc(-c3ccc(Cl)cc3)nc3ccccc23)CC1,-0.6,-28.5%,5.0%,-6.1%
Cn1c(=O)c(C(=O)Nc2ncccc2O)c(O)c2ccccc21,9.4,56.2µM*,29.4%,-1.1%
CC(C)(C)c1ccc(-n2nc(C(N)=O)c(O)cc2=O)cc1,-0.8,-3.8%,-18.0%,0.9%
SMILES,TSHR antag,Eya2 inh,Integrin act MD,TCR activator
O=C(O)c1ccc2c(c1)C(=O)N([C@H](Cc1ccc(-c3ccccc3)cc1)C(=O)O)C2=O,-1.3,5.2%,x,x
O=C(CCN1C(=O)/C(=C/c2ccccc2Cl)SC1=S)Nc1cccnc1,-44.5,6.2%,0.0%,3.8%
O=C(c1ccc2c(c1)OCO2)N1CCN(c2ccc(Cl)cc2)CC1,-1.1,-9.5%,0.6%,0.1%
CCOc1ccc(S(=O)(=O)N(C)CC(=O)NCc2ccccn2)cc1,4.5,-3.7%,31.8%,-40.1%
COc1ccccc1CNS(=O)(=O)c1cc(C)ccc1OC,-9.2,-31.8%,-6.1%,-5.0%
CN(Cc1ccco1)S(=O)(=O)c1csc(C(N)=O)c1,-138.9*,11.8%,12.7%,1.8%
CC(C)N(CCO)C(=O)CCc1nnc(CCCc2ccccc2)o1,2.5,-9.9%,12.6µM*,-0.7%
Cc1ccc(NS(=O)(=O)c2ccc(-c3coc(C)n3)cc2)c(Cl)c1,x,x,3.6%,x
CC(=O)N1c2ccccc2C(C)(c2ccccc2)CC1(C)C (stereo not drawn),-77.9*,-16.1%,1.8%,1.0%
CCCN1CCN(CCCNC(=O)Cn2nc(C)n3c(cc4cc(OC)ccc43)c2=O)CC1,-87.9*,-3.2%,-18.7%,1.1%
Cc1ccccc1NC(=O)N1CCC(C(=O)c2ccc(F)cc2)CC1,4.8,-4.3%,1.3%,-7.7%
